In the library only some 4.5% were active in any assay of this set; here they are far more common.
Rpn11 inh – Rpn11 (human) deubiquitinase inhibition. O00487. human 26S proteasome, Ub4-pepOG fluorescence polarization; 20S core pre-blocked with epoxomicin. inhibition, % at 20 µM. hit rate 0.59% among 360,000. AID 588493;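 active = inhibition at 20 µM, scaled to each plate's controls, above about 33%, limit read from the data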
Target sequence (O00487 whole entry, looked up): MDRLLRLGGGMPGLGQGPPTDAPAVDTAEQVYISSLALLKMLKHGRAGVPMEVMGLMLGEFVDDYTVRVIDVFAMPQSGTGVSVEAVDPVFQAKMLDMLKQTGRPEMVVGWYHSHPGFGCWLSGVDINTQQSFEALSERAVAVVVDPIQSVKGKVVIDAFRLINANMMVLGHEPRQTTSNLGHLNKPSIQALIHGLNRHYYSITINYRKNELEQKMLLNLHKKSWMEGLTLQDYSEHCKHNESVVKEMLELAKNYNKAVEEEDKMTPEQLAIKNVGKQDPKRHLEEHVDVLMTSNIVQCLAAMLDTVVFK
TPT1 inhibitor – blocks Candida albicans tRNA 2'-phosphotransferase. recombinant caTPT1, FP RNA substrate dephosphorylation. inhibition, % at 5 µM. hit rate 0.81% among 300,000. AID 1962;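 active = inhibition above the mean of all tested compounds plus 3 SD, set per screening campaign, cut at about 24% in these data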;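 also: plate controls were DMSO alone for no effect and ferristatin control at 100 nM for full effect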
GRIN3A LBD mod – modulators (binders) of human NR3A ligand-binding domain. NR3A LBD differential scanning fluorimetry, Tm shift; 0% = protein alone, 100% = glycine-bound protein. Tm shift relative to glycine control, % at 25 µM. hit rate 2.5% among 340,000;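 active = melting temperature shift of at least 10% of the positive control shift, at one fixed dose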
EBNA-1 inh – blocks EBNA-1 binding to DNA. hit rate 0.34% among 300,000. EBNA-1 DNA binding, fluorescence polarization. inhibition, % at 14.8 µM; in the data active = inhibition above about 28%
dFosB act – enhances mouse delta FosB homodimer DNA binding; activation, % at 25 µM; purified delta FosB, TAMRA-CDK5 oligo fluorescence polarization; percent of positive-control signal above neutral wells; P13346; hit rate 0.99% among 340,000; AID 493131;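 active = mean activation above about 17%, with every replicate also reaching it, limit read from the data, passing the limit was not always enough; inconclusive = only one of the two conditions met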
ZTA DNA inh – counter-screen for EBNA-1 inhibitors: inhibitors of Epstein-Barr virus ZTA. P03206. ZTA-DNA binding, fluorescence polarization. inhibition, % at 11 µM. hit rate 0.15% among 320,000. AID 2234; in the data active = inhibition above about 33%
Target sequence (P03206 whole entry, looked up): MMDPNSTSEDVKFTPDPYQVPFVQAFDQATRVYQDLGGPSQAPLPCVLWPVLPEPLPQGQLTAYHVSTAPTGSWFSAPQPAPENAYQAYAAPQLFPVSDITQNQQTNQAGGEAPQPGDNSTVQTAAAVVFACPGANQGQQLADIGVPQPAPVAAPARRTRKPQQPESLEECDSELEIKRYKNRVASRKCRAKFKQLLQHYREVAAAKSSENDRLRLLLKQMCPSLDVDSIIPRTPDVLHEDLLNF
EBNA-1 inh conf – EBNA-1 (EBV) inhibition, confirmation; shares compounds with EBNA-1 inh; Recombinant EBNA-1 DBD, Cy5-DNA fluorescence polarization; inhibition, % at 14.8 µM; hit rate 35% among 830;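 active = mean inhibition across replicates above a set limit taken from the earlier primary screen, cut at about 28% in these data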;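 also: plate controls were EBNA-1 protein with DMSO for no effect and wells lacking EBNA-1 for full effect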
ZTA DNA inh trip – ZTA (EBV) inhibition, triplicate counter-screen | shares compounds with EBNA-1 inh | Zta-ZRE DNA binding, Cy5 fluorescence polarization | inhibition, % at 11.1 µM | 830 tested, under 10 active;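 active = mean inhibition over triplicates above a set limit taken from the primary EBNA-1 screen, cut at about 37% in these data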;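 also: purified full length Zta protein with Cy5 labeled ZRE DNA probe; 0% = Zta with DMSO and 100% = wells lacking Zta protein; inhibitors lower polarization by freeing the labeled DNA probe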
* marks the source's active call; other numbers are inactive results; ? = inconclusive; · = no result given.

SMILES	Rpn11 inh	TPT1 inhibitor	GRIN3A LBD mod	EBNA-1 inh	dFosB act	ZTA DNA inh	EBNA-1 inh conf	ZTA DNA inh trip
COc1ccc2c(c1)c(CC(=O)Nc1cccc(S(N)(=O)=O)c1)c(C)n2C(=O)c1ccc(Cl)cc1	2	3	23*	37*	-2	-20	-3	10
Cc1ccnc(NS(=O)(=O)c2ccc(NC(=O)c3ccc(S(=O)(=O)N4CC(C)OC(C)C4)cc3)cc2)n1 (stereo not given)	-4	-3	0	-1	-4	8	·	·
COc1ccc(-c2cn(Cc3ccc(C(=O)c4ccccc4)cc3)nn2)cc1	·	-5	6	28*	·	-19	0	15
O=C(CCl)Nc1cccc(-c2cnc3ccccc3n2)c1	-3	-4	4	8	-29	9	·	·
O=C(CCCNC(=O)c1ccc(Cl)cc1)Nc1cccc(S(=O)(=O)N2CCCCC2)c1	2	·	-3	·	-7	-15	·	·
NS(=O)(=O)c1ccc(NC(=O)c2ccc(S(=O)(=O)N3CCc4ccccc43)cc2)cc1	-3	-2	7	94*	6	-16	0	15
Cc1ccc2c(Cl)cc(Cl)c(OCC(=O)Nc3cccc(S(=O)(=O)N(C)C)c3)c2n1	-9	2	-26	12	-11	3	·	·
CC(C)Cn1c(N)c(C(=O)CSc2ccc3c(c2)OCCO3)c(=O)n(C)c1=O	-1	-4	1	54*	13	-6	47*	6
N#Cc1ccc(NC(=O)COC(=O)C2Cc3ccccc3CN2C(=O)c2ccccc2)cc1 (stereo not given)	3	-3	-10	33*	2	-18	6	-1
Cc1cc(Cl)ccc1C(O)c1ncc(-c2cccc3ccccc23)[nH]1 (stereo not given)	2	·	·	·	·	·	·	·
COc1cc(C2CC(=O)c3c(ccc4ccccc34)N2)ccc1O (stereo not given)	-39	1	-2	1	-11	-12	·	·
COc1ccc(Nc2nc(Cl)nc(NCc3ccco3)n2)c(OC)c1	-8	-1	1	29*	6	1	15	-6
O=C(CCn1cnc2ccccc2c1=O)Nc1cccc(Cl)c1Cl	-9	2	0	-8	3	-4	·	·
CC12CCC3C(CCC4CC(O)CCC43C)C1CC(O)C2 (stereo not given)	3	·	-3	·	6	·	·	·
COc1ccc(/C=C2/NC(=O)N(CC(=O)Nc3cccc(C)c3)C2=O)cc1O	3	-1	-4	56*	13	0	76*	-1
COc1ccc(S(=O)(=O)N2CCC(C(=O)NCCc3ccc(OC)c(OC)c3)CC2)cc1	-6	·	·	·	·	·	·	·
Cc1ccc(OCC(=O)Nc2ccc(S(=O)(=O)Nc3ccccn3)cc2)cc1C	12	-3	-1	43*	5	-1	-1	11
CCOc1ccc2nc(SCC(=O)NNC(=O)c3ccco3)c(C)cc2c1	-4	1	0	57*	-6	7	42*	2
CCC(=O)Nc1ccc(Cl)c(NC(=S)NC(=O)c2cc3ccccc3o2)c1	4	1	25*	39*	-2	-3	18	3
CO/N=C(/c1nonc1N)N1CCN(c2ccc([N+](=O)[O-])cc2)CC1	-4	0	-8	33*	1	-3	7	1
COC(=O)c1ccc(N2NC(=O)/C(=C/c3cc(OC)c(OC)c(OC)c3)C2=O)cc1	1	1	-1	9	-6	19	·	·
CCNC(=S)N/N=C/c1c(C)nn(-c2cccc(Cl)c2)c1Cl	2	-4	7	57*	0	12	48*	0
O=[N+]([O-])c1ccccc1S(=O)(=O)N1CCN(c2ccc(F)cc2)CC1	1	5	3	3	0	4	·	·
CS(=O)(=O)N(CC(=O)N/N=C/c1ccc(OCC(=O)N2CCOCC2)cc1)c1ccccc1Cl	2	1	2	36*	-2	-17	-1	-5
CN1CCN(CCCNc2nc3ccccc3c3nc(-c4ccccc4)nn23)CC1	2	·	-1	·	-28	·	·	·
SMILES	Rpn11 inh	TPT1 inhibitor	GRIN3A LBD mod	EBNA-1 inh	dFosB act	ZTA DNA inh	EBNA-1 inh conf	ZTA DNA inh trip
COc1ccc(/C=C/C(=O)Nc2ccccc2C(F)(F)F)cc1	-5	1	-2	32*	-4	8	22	-3
CC(=O)CCc1c(C)nc2ccc(C(=O)O)cc2c1Cl	12	-4	-2	31*	-7	8	-13	-22
CCN1CCN(c2cc(C)c3cc(NC(=O)CCC(=O)Nc4ccc(OC)cc4OC)ccc3n2)CC1	5	16	0	-11	3	1	·	·
Cc1cccc(NC(=O)[C@H](Cc2ccccc2)NC(=O)[C@@H]2Cc3ccccc3CN2)c1	-4	-1	1	-6	-3	1	·	·
C#CCOCCOCCOCCNc1nc(N2CCN(C(=O)[C@H]([C@@H](C)CC)n3cc(CCCN=C(N)N)nn3)CC2)nc(N2CCN(C(=O)[C@H](C)n3cc(CCCN=C(N)N)nn3)CC2)n1	·	-2	2	-9	·	-2	·	·
COc1cccc2cc(C(=O)C3=C(O)C(=O)N(CCN4CCOCC4)C3c3ccc(C)o3)oc12 (stereo not given)	-3	2	-3	-8	-3	-13	·	·
O=S(=O)(N/N=C/c1cn(Cc2ccccc2)c2ccccc12)c1ccccc1	-3	-1	5	9	-10	11	·	·
CCOc1ccc(/C=N/NC(=O)c2ccc(CSc3nc4ccccc4[nH]3)cc2)cc1	7	4	11*	33*	-12	7	39*	12
O=C(CSc1nc2ccccc2c(=O)[nH]1)Nc1ccc(C(=O)O)cc1	2	1	0	0	-6	-7	·	·
Cc1cccc(NC(=O)COC(=O)CN2CCCCCC2=O)c1C	1	·	2	·	1	·	·	·
COc1ccc(C(=O)NNC(=O)CSc2nnc(COc3ccc4ccccc4c3)n2C)cc1	-8	-1	2	82*	1	-1	36*	1
C=CCn1c(SCC(=O)NC(=O)NCc2ccco2)nc2sc(C)c(C)c2c1=O	0	1	-1	47*	5	9	32*	2
Cc1ccc(NC(=O)CSc2nnc(NC(=O)c3ccc(S(=O)(=O)N4CCOCC4)cc3)s2)cc1	-3	-8	28*	56*	-3	10	84*	11
Cn1c(SCC(=O)N/N=C/C=C/c2ccccc2[N+](=O)[O-])nc2ccccc21	-2	1	2	25	5	-8	·	·
O=C(OCCN1C(=O)c2ccccc2C1=O)c1ccccc1	-6	0	1	46*	2	19	-12	6
Cc1cccc(NC(=O)CSc2cccc3cccnc23)c1C	2	2	3	11	-2	6	·	·

Bioassay records as filed in PubChem BioAssay.
